Measured values taken from PubChem BioAssay.

Experiment: probe aEGFR binding to arrayed compounds – biochemical, biotinylated probe, 635/667 nm fluorescence, primary screen (AID 1097);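 note: probe is a biotinylated anti-EGFR antibody binding compounds printed on slides; score combines fluorescence near 667 nm and signal to noise of each spot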
Settings: small-molecule microarray, higher = more signal

**Q.** Which composite z-score does the source give for `COCC(=C=CC[C@@H](O)c1ccccc1OCCO)C[C@@H](O)c1ccccn1` here?
**A.** -0.0512

**Q.** With `COc1ccc([Si](C)(C)[C@H]2[C@H](CCO)O[C@@]3(C(=O)N(Cc4cccc(N5CCOC5=O)c4)c4ccccc43)[C@@H]2C)cc1` as the compound, how does the composite z-score read?
**A.** -0.0973

**Q.** Which composite z-score does the source give for `COC(=O)C(CC#Cc1ccc2c(c1)[C@]1(C(=O)N2)[C@H](C(=O)N2CCc3cc(OC)c(OC)cc3C2)[C@H]2C(=O)O[C@H](c3ccccc3)[C@H](c3ccccc3)N2[C@@H]1c1ccc(O)cc1)C(=O)OC` here?
**A.** 0.404

**Q.** With `COc1ccc([Si](C)(C)[C@H]2[C@H](CCn3cc(CCO)nn3)O[C@@]3(C(=O)N(Cc4cccc(N5C(=O)c6cccc7cccc5c67)c4)c4ccccc43)[C@@H]2C)cc1` as the compound, how does the composite z-score read?
**A.** -0.142

**Q.** For `C[C@H]1ON(c2ccccc2)[C@@H](c2ccccc2)[C@@H]1C(=O)N1C(=O)OC[C@@H]1c1ccccc1`, which composite z-score is on record?
**A.** -0.0409

**Q.** For `COc1ccc(C#Cc2ccc3c(c2)[C@]2(C(=O)N3)[C@H](C(=O)O)[C@H]3C(=O)O[C@H](c4ccccc4)[C@H](c4ccccc4)N3[C@@H]2c2ccc(OCCO)cc2)cc1`, which composite z-score is on record?
**A.** -0.0433

**Q.** For `C=CCC(OC(C)=O)[C@@H]1[C@@H](N(Cc2ccc(-c3ccccc3)cc2)C(=O)Cc2ccc(OC)cc2)c2cc(OCCCO)ccc2N1C(=O)c1ccc(-c2ccccc2)cc1` (some centres undefined), which composite z-score is on record?
**A.** -0.0488

**Q.** Which composite z-score does the source give for `Cc1ccc(S[C@]2(C(=O)NCC(C)C)CC(=O)N(C3CCCCC3)[C@@H]2c2ccc(CO)cc2I)cc1` here?
**A.** -0.276

**Q.** With `COC(=O)C(CC#Cc1ccc2c(c1)[C@]1(C(=O)N2)[C@H](c2ccc(OCCO)cc2)N2[C@H](c3ccccc3)[C@H](c3ccccc3)OC(=O)[C@H]2[C@@H]1C(=O)O)C(=O)OC` as the compound, how does the composite z-score read?
**A.** 0.374
